Screens from PubChem.
Shiga inhibitor = A qHTS for Small Molecule Inhibitors of Shiga Toxin; inhibition, % at 38.7 µM; Vero cells, Shiga toxin protein synthesis inhibition reporter; AID 2315, 2010; hit rate 9.2% among 290,000; in the data active means inhibition mostly above about 28%, no sharp cut-off; inactive means mostly below about 43%; further: 0% is about no effect
Cycloheximide cs = Cycloheximide Counterscreen for Small Molecule Inhibitors of Shiga Toxin. cell reporter, cycloheximide protein synthesis inhibition counterscreen. max response, %. AID 2314, 2010. hit rate 12% among 300,000; in the data active means max response mostly above about 13%, no sharp cut-off; inactive means mostly below about 14%; further: read at 38.3 µM for the half of the compounds with a filed dose; 0% is about no effect
FBPA Giardia inh = qHTS Assay for Inhibitors of Fructose-1,6-bisphosphate Aldolase from Giardia Lamblia; A8B2U2; Potency, µM (titrated, usually from 59.6 µM), without a hit: at the highest dose activity, negative = inhibition, hits mostly inhibitors; purified Giardia FBPA; hit rate 0.71% among 290,000; further: potency means the concentration at half of the fitted maximal effect; on the % scale 0 is the no-effect control and ±100 the full control effect; nearly all actives have a fitted effect of over 55% in size
Target sequence (A8B2U2 whole entry, looked up): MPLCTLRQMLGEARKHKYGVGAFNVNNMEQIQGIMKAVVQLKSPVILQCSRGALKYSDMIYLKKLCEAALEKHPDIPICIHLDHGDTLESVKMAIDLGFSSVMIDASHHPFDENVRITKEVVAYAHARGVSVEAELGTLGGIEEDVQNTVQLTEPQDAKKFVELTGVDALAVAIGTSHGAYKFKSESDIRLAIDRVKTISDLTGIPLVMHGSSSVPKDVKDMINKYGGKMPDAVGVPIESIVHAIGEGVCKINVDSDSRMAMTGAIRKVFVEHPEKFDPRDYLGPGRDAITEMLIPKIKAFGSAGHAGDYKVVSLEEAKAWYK
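Giardia FBPA (40 nM reagent) was preincubated 10 min at RT with compound (up to 57.5 uM final), then substrate plus GAPDH/TPI/NAD/arsenate coupling system with diaphorase/resazurin was added; resorufin fluorescence (525/598 nm) was read after 20 min.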
TbPYK inhibitor = qHTS of Trypanosoma Brucei Inhibitors | pyruvate kinase (Trypanosoma brucei), Q57TT1 | TbPYK enzyme, Kinase-Glo Plus ATP luminescence, 45 min | Potency, µM (titrated, usually from 76.8 µM), inactives show at the highest dose activity, negative = inhibition, hits mostly inhibitors | hit rate 0.12% among 410,000; further: potency means the concentration at half of the fitted maximal effect; on the % scale 0 is the no-effect control and ±100 the full control effect; nearly all actives have a fitted effect of over 50% in size
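Glycolytic pyruvate kinase of T. brucei was incubated with substrate, test compound and 130 uM ADP for 45 minutes at room temperature. Luminescent Kinase-Glo Plus signal was measured after 10 minutes.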
LmPK inh = qHTS Assay for Inhibitors of Leishmania Mexicana Pyruvate Kinase (LmPK) | Q27686 | purified LmPK, Kinase-Glo ATP luminescence, 1 h | Potency, µM (top dose mostly 57.5 µM), for inactives: at the top dose activity change, negative = inhibition, actives largely listed as inhibitors | hit rate 0.37% among 290,000 | AID 1721, 2009; further: potency means the concentration at half of the fitted maximal effect; on the % scale 0 is the no-effect control and ±100 the full control effect
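qHTS format; LmPK 0.1 nM; substrates PEP 0.5 mM and ADP 0.1 mM. One-hour room-temperature incubation, then coupled luciferase luminescence; 0.5 nM enzyme wells mark activation.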
RE007 growth inh = qHTS Assay for Inhibitors of the HIV-1 protein Vpr; AID 651644, 2012; Potency, µM (doses to about 92.2 µM), for the others: at the highest dose activity change, negative = less growth, actives largely listed as inhibitors; S. pombe RE007 Vpr strain, BacTiter-Glo ATP luminescence, 24 h; hit rate 0.21% among 360,000; active means well fitted falling curve with a large enough effect; inconclusive means small, poorly fitted or top-dose-only effect; inactive means no such curve, though single readings can be large or run the other way; further: potency means the concentration at half of the fitted maximal effect; on the % scale 0 is the no-effect control and ±100 the full control effect; nearly all actives have a fitted effect of over 50% in size
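Fission yeast RE007 carrying one integrated HIV-1 vpr copy, seeded at OD 0.01 in PMG+AL medium with 23 nL pinned compound. Grown 24 h at 30 degrees; viability read by BacTiter-Glo luminescence after 5 min.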
The depositor's hits bear a star; ? = inconclusive; / = not tested or not shown; [ ] = dose if it differs, or a comment. The full list was thinned out, with hits kept by preference. Unless noted, the call rests on the fitted dose curve; in most records, active means well fitted curve in the direction sought with a large enough effect; inconclusive means small, poorly fitted or top-dose-only effect, or another doubt; inactive means no such curve, though single readings can be large; an effect the other way counts as inactive or inconclusive.

SMILES | Shiga inhibitor | Cycloheximide cs | FBPA Giardia inh | TbPYK inhibitor | LmPK inh | RE007 growth inh
CC1=C(C(=O)O)N2C(=O)C(NC(=O)C(N)C3=CCC=CC3)C2SC1 (configuration not stated) | / | / | 7.9µM* | / | / | /
Cc1cc(OC(=O)N(C)C)nc(-c2ccc(C)c(Cl)c2)n1 | 39* | 15 | 5% | -2% | 5% | -1%
Cc1ccc(CNC(=O)Cn2c3ncccc3c(=O)n2-c2ccc(C)cc2)cc1 | / | / | / | -8% | / | /
O=C(c1ccco1)N1CCN(c2nc3ccccc3n3nnnc23)CC1 | 36* | 24* | 6% | -8% | -5% | -9%
COc1cccc(C(=O)NC(=O)Nc2cc(C)[nH]n2)c1 | 84* | 39* | -5% | -10% | 0% | -15%
Cc1cccc(-c2nnc(-c3ccc(N)cc3)o2)c1 | 75* | 35* | -3% | -11% | -12% | -21%
CCCCN(C)CC(O)Cn1cc(/C=C/C(=O)c2ccc(OC)c(OC)c2)c2ccccc21 (configuration not stated) | / | / | / | -1% | / | /
CC(C)c1ccc(NC(=O)N2CCc3ccccc3C2)cc1 | 96* | 42* | -25% | 4% | -4% | 3%
Cc1ccccc1C(=O)c1c[nH]c(C(=O)N=CN(C)C)c1 | -13 | -2 | -7% | -3% | -3% | 1%
Cc1nc2ccccc2c(=O)n1/N=C/c1ccc(O)cc1 | 17 | 1 | 1% | 0% | 7% | 1%
Nc1ccc(C2=Nc3cccc4cccc(c34)N2)cc1 | 7 | 8 | 20% | -2% | -28% | 2%
O=C(CNc1ccccc1OC(F)F)N1CCc2ccccc21 | 45* | 32* | 1% | -3% | -6% | -13%
COc1ccc(-c2ccc(-c3noc(C(C)C)n3)c(OC)n2)cc1 | 69 | 40* | 1% | 1% | 0% | -9%
COc1ccc(C(=O)/C=C/Nc2ccc(NC(C)=O)cc2)cc1OC | 22 | 0 | -8% | 1% | 1% | -27%
COc1ccc(CCOC(=O)c2ccc(NC(=O)CC#N)cc2)cc1 | 30 | 41* | / | -3% | -10% | 1%
CC(=O)N1c2ccc(S(=O)(=O)NCC3CCC(C(=O)Nc4cccc(F)c4)CC3)cc2CC1C (configuration not stated) | / | / | / | 6% | / | /
Cc1ccc2nc(-c3ccc(NC(=O)COc4c(C)ccc(C)c4C)cc3)sc2c1 | / | / | / | 3% | / | /
COc1ccc(C2N(Cc3ccccc3)CC(=O)N2/N=C(\C)c2ccccc2)cc1 (configuration not stated) | 71* | 24* | 1% | -1% | 2% | -11%
Cc1noc(C)c1-c1cncnc1N1CCN(C)CC1 | / | / | 4% | / | / | /
Cc1ccnc(NC(=O)CCc2c[nH]c3ccccc23)c1 | 91* | 40* | / | -3% | 1% | -7%
O=C(c1cc2ccccc2oc1=O)N(Cc1cccs1)Cc1cccs1 | 7 | 23 | 1% | -21% | 9% | -8%
C/C(=N\NC(=O)c1ccccc1O)c1ccc(NC(=O)c2ccccc2)cc1 | 69* | 38* | / | 2% | -7% | -4%
Cc1c(OCc2ccc(C(=O)O)o2)ccc2c3c(c(=O)oc12)CCC3 | 84* | 21 | 20% | 0% | 11% | -4%
CC1(C(=O)NS(=O)(=O)c2ccccc2Cl)CCN1C(=O)CCC1CCCC1 (configuration not stated) | / | / | / | 14% | / | 4%[18.4 µM]
COC(=O)c1sccc1NC(=O)CC1C(=O)NCCN1C(=O)c1ccccc1 (configuration not stated) | -10 | 13* | -8% | -8% | 5% | 4%
SMILES | Shiga inhibitor | Cycloheximide cs | FBPA Giardia inh | TbPYK inhibitor | LmPK inh | RE007 growth inh
FC(F)(F)c1nc2nc(Cl)c(Cl)nc2n1CCCN1CCOCC1 | / | / | / | 7% | / | -21%
COc1cc(C(c2c(C)[nH][nH]c2=O)c2c(C)[nH][nH]c2=O)ccc1OC(=O)c1ccccc1OC | -6 | -5 | / | 9% | / | /
C[C@H](NC(=O)c1ccc(Cl)cc1)C(=O)NNC(=O)c1cccs1 | / | / | / | 7% | / | 2%
CCOC(=O)N1CCN(CC(=O)Nc2nc3ccc(OC)cc3s2)CC1 | 45* | 25* | ? | 7% | -2% | -2%
Nc1nc(CSc2nc3ccccc3s2)nc(Nc2ccccc2)n1 | -14 | 21* | -5% | / | 5% | /
CC1CCCC(C)N1C(=O)CSc1nnc(-c2cccs2)o1 (configuration not stated) | 51* | 35* | 6% | -4% | -3% | 7%
COc1ccc(O)c(C(=O)c2cnn(-c3ccccc3)c2)c1 | 96* | 29* | -8% | -7% | -2% | 8%
CCOC(=O)c1c(C)oc2c1c1c(c3ccccc32)OCN(CCCC(=O)O)C1 | 89* | 62* | ? | 1% | 3% | -9%
CC1=NN(c2ccccc2)C(=O)/C1=C\N(O)c1ccccc1 | 38 | 13* | -21% | -8% | 0% | -4%
NS(=O)(=O)c1cccc(NC(=O)/C=C/c2cccs2)c1 | 48* | 30* | -5% | -4% | 0% | 4%
COc1ccccc1OCCC(=O)Nc1cccc(S(=O)(=O)N2CCOCC2)c1 | / | / | / | 0% | / | 5%
Cc1ccc(NC(=O)c2cc(C(=O)c3cc(Cl)ccc3O)cn(-c3ccc(C)cc3)c2=O)cc1 | -8 | -4 | -5% | -11% | 1% | /
Cn1nccc1C(=O)Nc1ccc(Cl)cc1 | 68* | 28* | -1% | -10% | -23% | -15%
O=C(Nc1sc2c(c1C(=O)NCc1ccco1)CCCC2)c1ccc2c(c1)OCO2 | 89* | 44* | 2% | -8% | -1% | -9%
Cc1cc(C)n(Cc2ccc(NC(=O)c3nn(C)cc3[N+](=O)[O-])cc2)n1 | -24 | 14 | 11% | 3% | 5% | 0%
CCC(=O)NC(=S)NNC(=O)c1ccc(O)cc1 | 24 | 23* | -9% | -6% | 4% | -7%
CC1(C(=O)NS(=O)(=O)c2cccc(C#N)c2)CCN1C(=O)c1ccco1 (configuration not stated) | / | / | / | 8% | / | 5%
NS(=O)(=O)c1cccc(NC(=O)Nc2ccc(Cl)cc2)c1 | 87* | 36* | -6% | -1% | -1% | -20%
Cc1onc(-c2ccccc2)c1C(=O)N/N=C/c1cc2c(cc1Cl)OCO2 | 10 | -1 | 0% | 0% | 4% | -6%
CNC(=O)c1ccc(CSc2nc3cccnc3n2Cc2cccc(F)c2)cc1 | / | / | / | 0% | / | /
COc1cccc(C(=O)Nc2ccc(Cl)c(C(F)(F)F)c2)c1 | 88* | 51* | -13% | 2% | 4% | ?
O=C(O)c1ccc(COc2ccc([N+](=O)[O-])cc2)o1 | 26 | 11 | 7% | -4% | 1% | 9%
CCOc1cc(C2c3c(oc4ccccc4c3=O)C(=O)N2Cc2ccc3c(c2)OCO3)ccc1O (configuration not stated) | / | / | / | 0% | / | /
CCN(CC)c1ccc2cc(-c3nc4ccccc4[nH]3)c(=O)oc2c1 | 81* | 49* | -21% | -7% | -4% | -5%
O=C(Cc1ccccc1[N+](=O)[O-])Nc1ccc2c(c1)OCO2 | 66 | 17* | -9% | -3% | -9% | -8%
Cc1nc(CC(=O)c2ccc(O)c(C)c2O)cs1 | 47* | 9.7* | 5% | 11% | 5% | -17%
COc1cc(/C=N/Nc2ccc(S(N)(=O)=O)cc2[N+](=O)[O-])cc(OC)c1O | -6 | -1 | -1% | 1% | -1% | 0%
